Activity calls are given as the source filed them.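 The calls were made as follows: active = cell event count below 40, meaning activity score above 60 where score is 100 minus count; inactive = the rest.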
Experiment: cytotoxicity in LNCaP prostate cells – cell-based, cell event count, single point, cytotoxicity control for prostate differentiation activator project, confirmation (AID 1076);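 also: counts scatter-gated live cells after medium removal discards detached dead cells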
Settings: LNCaP cell loss, flow cytometry event count, 4 d, stronger effect = lower value

Structure (SMILES) | cell event count (at 100 µM) | cell event count (event count, at 10 µM)
N#CC(C(=O)c1ccco1)c1ccccn1 (stereo unspecified) | 40 (active) | 40.5
COc1ccc(S(=O)(=O)CCC(=O)O)cc1 | 153 (inactive) | 47
CCc1ccc(-c2nc(CN3CCC(C(=O)NCc4ccccc4OC)CC3)c(C)o2)cc1 | 49 (inactive) | 190
O=C(c1ccccc1)c1ccc(N2CCNCC2)cc1 | 135 (inactive) | 168
COc1ccc(N2CCN(c3oc(COc4ccccc4Cl)nc3C#N)CC2)cc1 | 214 (inactive) | 172
Cc1ccccc1-c1nc(CN2CCC(C(=O)NCCCN3CC(C)CC(C)C3)CC2)c(C)o1 (stereo unspecified) | 11 (inactive) | 102
O=C(NCCCN1CCN(c2cccc(Cl)c2)CC1)C1CCC(=O)N1Cc1ccccc1Cl (stereo unspecified) | 12 (inactive) | 239
COc1ccc(/C=N/c2nc3ccccc3n2C)cc1OC | 90 (inactive) | 35.5
Cc1ccc2c(c1)c1c(n2CC(O)CNC(CO)(CO)CO)CCCC1 (stereo unspecified) | 70 (inactive) | 392
CCOC(=O)Cn1nc(-c2ccc(Cl)cc2)cc1N | 70 (inactive) | 22
Cc1ccc(S(=O)(=O)NCCCCC(NC(=O)OC(C)(C)C)C(=O)O)cc1 (stereo unspecified) (tested in a mixture with another compound) | 203 (inactive) | 138
COc1cccc(-c2cc(C(=O)N3CCN(C(c4ccccc4)c4ccccc4)CC3)no2)c1 | 440 (inactive) | 402
Cc1ccc(-n2nc3cc(Cl)c(NC(=O)c4ccco4)cc3n2)cc1 | 333 (inactive) | 236
Cc1cc2c(=O)n(CC(=O)N3CCN(c4ccccc4)CC3)cnc2s1 | 184 (inactive) | 170
Cn1nc(-c2ccc(Cl)cc2)c2cc(C(=O)NCCN3CCOCC3)sc21 | 10 (inactive) | 136
O=C(CSc1c[nH]c2ccccc12)N1CCOCC1 | 297 (inactive) | 149
Cc1oc(-c2ccc(Cl)cc2)nc1CN1CCCC(C(=O)NCc2ccccn2)C1 (stereo unspecified) | 34 (inactive) | 168
Cc1oc(-c2ccccc2F)nc1CN1CCC(C(=O)NCCC2=CCCCC2)CC1 | 17 (inactive) | 402
COc1ccc(CC(=O)Nc2ccc(-c3nnc(-c4ccc(C)cc4)o3)cc2)cc1 | 24 (inactive) | 112
Cc1ccc(CN2CCSc3ccc(C(=O)N4CCN(c5ncccn5)CC4)cc32)cc1 | 129 (inactive) | 266
COc1ccc(Nc2nc(N3CCCC3)c3ccccc3n2)cc1 | 50 (inactive) | 180

Structure (SMILES) | cell event count (at 100 µM) | cell event count (event count, at 10 µM)
COc1ccc(-c2nc(CN3CCC(C(=O)N4CCc5ccccc54)CC3)c(C)o2)cc1OC | 16 (inactive) | 298
C=CCn1cc(C(=O)N2CCN(C)CC2)c(=O)c2cc(S(=O)(=O)N3CCCC3)ccc21 | 168 (inactive) | 118
CCOC(=O)C1=C(C)N=c2s/c(=C\c3ccncc3)c(=O)n2C1c1ccc2c(c1)OCO2 (stereo unspecified) | 17 (inactive) | 272
COc1ccc2nc(NC(=O)C(NS(=O)(=O)c3cccs3)C(C)C)sc2c1 (stereo unspecified) | 67 (inactive) | 253
COc1ccc(-c2cc(C(F)(F)F)nc(N3CCN(C)CC3)n2)cc1 | 4 (inactive) | 102
COc1ccc(-c2ccc(-c3noc(-c4ccccc4)n3)c(OC)n2)cc1 | 30 (active) | 32
Cc1oc(-c2cccc(Cl)c2)nc1CN1CCC(C(=O)NCCCN2CCCC2=O)CC1 | 166 (inactive) | 190
COc1ccc(Cl)cc1N1CCN(CCNC(=O)Nc2ccccc2C)CC1 | 6 (inactive) | 506
COc1ccc(N2CCN(CCCNC(=O)C3CCCN(S(=O)(=O)c4cnc[nH]4)C3)CC2)cc1 (stereo unspecified) | 31 (inactive) | 92.5
Cc1ccc(C(=O)/C=C/Nc2cccc(O)c2)cc1 | 17 (inactive) | 74
Cn1c(=O)cc(SCC(=O)NCCCN2CCN(c3ccccc3F)CC2)c2ccccc21 | 166 (inactive) | 210
O=S(=O)(Nc1cccc2ncccc12)c1cccs1 | 42 (inactive) | 78.5
O=C(NCC(c1cccnc1)N1CCOCC1)c1cccc(Cl)c1 (stereo unspecified) | 175 (inactive) | 94.5
COC(=O)Nc1sc2c(c1C(N)=O)CCCCCC2 | 80 (inactive) | 202
COc1ccccc1NC(=O)c1nc[nH]c1C(=O)Nc1ccccc1OC | 103 (inactive) | 257
Cc1nc2ncnn2c(C)c1CCC(=O)NCCCN1CCN(c2cccc(Cl)c2)CC1 | 95 (inactive) | 148
CC1(C)CC(=O)c2cc(OCC(=O)NCCCN3CCN(c4ccccc4F)CC3)ccc2O1 | 11 (inactive) | 141
CCCCCn1c(=N)n(CC(O)COc2ccccc2OC)c2ccccc21 (stereo unspecified) | 20 (inactive) | 138
Cc1oc(-c2ccc(Cl)cc2)nc1CN1CCCC(C(=O)NCCCN2CCOCC2)C1 (stereo unspecified) | 42 (inactive) | 182
CCN1C(=O)OC2(CCCCC2)C1(C)O (stereo unspecified) | 230 (inactive) | 174
O=C(O)C1CCCCC1C(=O)Nc1cnn(Cc2ccccc2)c1 (stereo unspecified) | 42 (inactive) | 66.5

Structure (SMILES) | cell event count (at 100 µM) | cell event count (event count, at 10 µM)
Cc1ccc(-c2noc(CCC(=O)NCCCN3CCN(c4ccc(F)cc4)CC3)n2)cc1 | 14 (inactive) | 98
COc1ccccc1CNC(=O)C1CCN(Cc2nc(-c3cccc(Cl)c3)oc2C)CC1 | 9 (inactive) | 158
O=C(NCCCN1CCN(c2cccc(Cl)c2)CC1)c1ccc(N2CCCC2=O)cc1 | 52 (inactive) | 171
CCc1ncc(C(O)c2cccc(OC)c2OC)n1C (stereo unspecified) | 285 (inactive) | 172
COc1ccc(-c2noc(CCC(=O)NCCCN3CCC(Cc4ccccc4)CC3)n2)cc1 | 23 (active) | 51
CN(C)CCCN1c2ccccc2CCc2ccc(Cl)cc21 | 43 (inactive) | 74
COC(=O)c1cc2oc3ccccc3c2n1CC(=O)Nc1ccccc1OC | 169 (inactive) | 184
CSc1nc2ccc(Nc3nc(N4CCOCC4)nc(N4CCOCC4)n3)cc2s1 | 48 (inactive) | 138
COc1ccc(Nc2nc(N)nc(CN3CCC(Cc4ccccc4)CC3)n2)cc1 | 6 (active) | 7.5
O=C(Nc1ccc2oc(Cc3ccc(Cl)cc3)nc2c1)c1cccnc1 | 17 (inactive) | 96
COC(=O)c1ccc2c(=O)n(Cc3ccco3)c(SCC(=O)Nc3ccc(C)c(Cl)c3)nc2c1 | 138 (inactive) | 146
Cn1c(C(=O)NCCN2CCN(c3ccccc3F)CC2)cc2c(=O)n(C)c3ccccc3c21 | 2 (inactive) | 194
CCOc1cccc2cc(-c3cn4cc(C)ccc4n3)c(=O)oc12 | 267 (inactive) | 300
Cc1nc2nc(C)c(CCC(=O)NCCCN3CCN(c4cccc(Cl)c4)CC3)c(C)n2n1 | 43 (inactive) | 61
CN1CCN(c2cc3c(c4c2[nH]c2ccccc24)C(=O)CC(C)(C)C3)CC1 | 31 (inactive) | 231
CCCCn1c2c(c3ccccc31)CCc1nonc1-2 | 134 (inactive) | 128
O=C(CCNC(=O)Cn1ccc2ccccc2c1=O)NCCCN1CCN(c2ccc(F)cc2)CC1 | 156 (inactive) | 91.5
COc1ccc(N2CCN(CCCNC(=O)CC3Oc4ccc(C)cc4NC3=O)CC2)cc1 (stereo unspecified) | 290 (inactive) | 140
CCN(CC)CCCNC(=O)c1cc(-c2cccc(Cl)c2)on1 | 170 (inactive) | 376
O=c1c2ccccc2nnn1CSc1nnc2sc3ccccc3n12 | 141 (inactive) | 143
Cc1sc(CO)c(Sc2ccccc2)c1C(=O)O | 324 (inactive) | 240

Structure (SMILES) | cell event count (at 100 µM) | cell event count (event count, at 10 µM)
O=C(NCCCN1CCN(c2ccccc2F)CC1)C1CCCN(S(=O)(=O)c2cnc[nH]2)C1 (stereo unspecified) | 425 (inactive) | 166
Cc1ccc(Cn2ccc(NC(=O)c3cc(-c4ccc(Br)cc4)on3)n2)cc1 | 257 (inactive) | 132
COc1ccc2nc3oc(C(=O)NCc4cccs4)cc3cc2c1 | 307 (inactive) | 304
Cc1nn(Cc2ccc(F)cc2)c(C)c1NC(=O)c1cc(-c2ccc3c(c2)OCO3)on1 | 105 (inactive) | 276
COc1cc2c(C(=O)NCCCN3CCN(c4cccc(Cl)c4)CC3)cn(C)c(=O)c2cc1OC | 15 (inactive) | 230
Cc1cc(C)c2c(=O)n(CC(=O)NCCCN3CCN(c4ccccc4F)CC3)sc2n1 | 15 (inactive) | 216
CCOC(=O)C1CCN(S(=O)(=O)c2ccc(-c3nc4ccccc4s3)s2)CC1 | 70 (inactive) | 136
O=C(C1CCN(S(=O)(=O)c2cccc3nsnc23)CC1)N1CC=C(c2ccccc2)CC1 | 27 (inactive) | 258
CCN1CCCC1CNC(=O)c1cc2c(-c3cccc(OC)c3)nn(C)c2s1 (stereo unspecified) | 25 (inactive) | 81.5
CCOC(=O)N1CCC(NC(=O)c2cc3c(-c4ccccc4F)nn(C)c3s2)CC1 | 60 (inactive) | 148
Cc1cccc(OCCn2c(=O)n(C)c3ccccc32)c1 | 15 (inactive) | 136
Cc1oc(-c2ccc(Cl)cc2)nc1CN1CCCC(C(=O)NCc2cccnc2)C1 (stereo unspecified) | 28 (inactive) | 67
O=C(CCN1C(=O)COc2ccccc21)NCCCN1CCN(c2ccccc2F)CC1 | 186 (inactive) | 204
CC1CCCCN1CCNC(=O)c1ccc2c(=O)n(CCc3ccccc3)c(=O)[nH]c2c1 (stereo unspecified) | 168 (inactive) | 184
CCc1ccc(-c2nc(CN3CCC(C(=O)NCc4ccco4)CC3)c(C)o2)cc1 | 25 (inactive) | 172
CC(C)(O)c1cn(-c2nonc2N)nn1 | 249 (inactive) | 106
CCN1CCCC1CNC(=O)c1cc2c(-c3ccc(Cl)cc3)nn(C)c2s1 (stereo unspecified) | 14 (inactive) | 88.5
O=C(NCC1CCCO1)C1CC(c2ccc(Cl)c(Cl)c2)=NO1 (stereo unspecified) | 85 (inactive) | 79
O=C(NCCCN1CCN(c2ccccc2F)CC1)C1CCN(S(=O)(=O)c2cccs2)CC1 | 44 (inactive) | 95.5
O=C1c2ccccc2C(Nc2ccc3c(c2)OCO3)N1Cc1ccc2c(c1)OCO2 (stereo unspecified) | 178 (inactive) | 189
